Source: PubChem (National Center for Advancing Translational Sciences (NCATS))
Giardia FBPA inh: Giardia lamblia aldolase inhibition; 290,000 compounds, 0.71% hits; Potency, µM (doses to about 59.6 µM), for inactives: at the highest dose activity, negative = inhibition, usual class: inhibitors; purified Giardia FBPA; note: potency is the fitted concentration of half-maximal effect; nearly all actives have a fitted effect of over 55% in size
Target sequence (A8B2U2 whole entry, looked up): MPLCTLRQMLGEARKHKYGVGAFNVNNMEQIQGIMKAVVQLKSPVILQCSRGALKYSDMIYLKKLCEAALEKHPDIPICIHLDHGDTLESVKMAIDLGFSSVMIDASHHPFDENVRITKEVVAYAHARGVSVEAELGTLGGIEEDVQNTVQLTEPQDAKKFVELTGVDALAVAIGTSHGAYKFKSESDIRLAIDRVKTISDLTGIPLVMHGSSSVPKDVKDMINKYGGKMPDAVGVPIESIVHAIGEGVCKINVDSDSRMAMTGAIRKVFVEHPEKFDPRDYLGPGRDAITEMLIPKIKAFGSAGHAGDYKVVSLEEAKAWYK
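Giardia FBPA (40 nM reagent) was preincubated 10 min at RT with compound (up to 57.5 uM final), then substrate plus GAPDH/TPI/NAD/arsenate coupling system with diaphorase/resazurin was added; resorufin fluorescence (525/598 nm) was read after 20 min.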
Pf growth 96h: inhibits malaria parasite growth, 96 h | P. falciparum luciferase reporter growth, 96 h | Potency, µM (series often up to 28.7 µM), for inactives: top-dose activity change, negative = inhibition, hits mostly inhibitors | AID 504834 | 320,000 compounds, 6.9% hits; note: potency is the fitted concentration of half-maximal effect
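Erythrocytes infected with luciferase-expressing P. falciparum were dispensed at 2% hematocrit and 0.05% parasitemia (final), then incubated with compounds 96 hours at 37 C in 5% CO2. Luminescence after detection reagent addition reported growth.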
Pf growth 48h: P. falciparum growth inhibition at 48 hours (one generation); AID 504832; P. falciparum luciferase growth in erythrocytes, 48 h; Potency, µM (doses to about 28.7 µM), for inactives: at the highest dose activity change, negative = inhibition, most hits filed as inhibitors; 310,000 compounds, 5.9% hits; note: potency is the fitted concentration of half-maximal effect
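Read-out is firefly luciferase luminescence from an integrated reporter in P. falciparum, so falling signal marks reduced parasite growth. Infected erythrocytes were at 2% hematocrit and 0.1% parasitemia (final) in Albumax-supplemented RPMI 1640.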
HCMV inh: inhibitors of human cytomegalovirus; HFF cells, HCMV-luciferase reporter, 72 h; hits give low values; activity change, negative = inhibition, % at 57.5 µM; 410,000 compounds, 4.5% hits; AID 1259415; in the data active = activity change below about -60%; inconclusive = no clear call, values can overlap the other calls; inactive = above about -39%
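Cell-based, HFFs, 1000 cells/well, 16 h 37C; cpds in DMSO + HCMV-luc, MOI 1 PFU/cell; 72 h 37C; OneGlo luminescence after 5 min RT; norm. to buffer vs Salinomycin 10uM.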
Sm TGR inh: inhibitors of Schistosoma mansoni thioredoxin glutathione reductase | Potency, µM (doses to about 114 µM), inactives show at the top dose activity change, negative = inhibition, most hits filed as inhibitors | AID 485364 | purified TGR, DTNB reduction, TNB absorbance 405 nm | Q962Y6 | 360,000 compounds, 3% hits; note: potency is the fitted concentration of half-maximal effect; nearly all actives have a fitted effect of over 60% in size
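Kinetic colorimetric format: TGR-catalysed, NADPH-driven DTNB reduction monitored via TNB absorbance. Enzyme dispensed at 20 nM; compound exposure 15 min at room temperature before reaction start.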
* = called active by the depositor; i = inactive; ? = inconclusive; . = no result shown; ! = not active in a repeat; [ ] = dose if it differs, or a comment. Hits are enriched below; roughly 14% of the tested compounds scored in any of these assays. Unless noted, calls come from the whole dose curve; as a rule, active = well fitted curve in the direction sought with a large enough effect; inconclusive = small, poorly fitted or top-dose-only effect, or another doubt; inactive = no such curve, though single readings can be large; an effect the other way counts as inactive or inconclusive. % is set by controls: 0 for no effect and ±100 for the full control effect.

SMILES	Giardia FBPA inh	Pf growth 96h	Pf growth 48h	HCMV inh	Sm TGR inh
COc1ccc(CCNC(=S)NC(=O)c2ccccc2)cc1OC	-1.9%	13.3%	4.0%	-6.9	50.1µM*
CCCc1nc2ccccc2c(=O)n1/N=C/c1ccccc1O	-4.7%	.	11.7µM*	?	5.3%
COc1ccccc1C(=O)NC(=O)CSc1nnc(N)s1	.	-27.0%	-3.3%	32.6	?
O=C(CSc1nc(=O)[nH]c2c1CCC2)Nc1cc(C(F)(F)F)ccc1Cl	.	.	.	-28.9	-17.9%
CCn1cc(C(=O)NN)c(=O)c2cc(F)c(N3CCN(C)CC3)cc21	10.3%	11.7µM*	?	12.6	18.1%
O=C(O)c1ccc(-n2c(O)c(C=C3N=c4ccccc4=N3)sc2=S)cc1	-25.7%	112.0%	30.4%	-35.3	-7.9%
COc1cc(C(=O)NC23CC4CC(CC(C4)C2)C3)cc(OC)c1OC	1.1%	0.0%	?	18.4	-31.4%
Cc1onc(-c2ccccc2)c1C(=O)OCC(=O)Nc1ccc2c(c1)OCO2	5.7%	?	?	7.3	0.0%
COc1ccc([N+](=O)[O-])cc1NC1CCCCC1	-2.1%	93.4%	?	-14.5	-10.4%
Cn1ncc(Cl)c1C(=O)NCc1ccco1	-0.4%	?	10.2%	4.1	17.8µM*
Nc1nc(SCCO)[nH]c(=O)c1NC(=O)c1ccccc1F	?	-3.1%	1.2%	-22.9	-0.5%
COc1ccc(NC(=O)CN(C)C(=O)/C=C/c2ccc(S(=O)(=O)N3CCCCCC3)cc2)cc1	.	-7.8%	11.7µM*	-76.5*	-22.5%
COc1cccc(OC)c1C(=O)Nc1cc(C)nn1-c1nc2ccccc2[nH]1	?	7.38µM*	9.28µM*	6.6	-6.3%
CCCN1CCc2c(sc(NC(=O)c3ccc(S(=O)(=O)N(C)c4ccccc4)cc3)c2C(N)=O)C1	7.0%	9.28µM*	9.28µM*	.	-19.4%
COc1ccc(CCNc2ccc([N+](=O)[O-])cn2)cc1	3.4%	13.1µM*	?	5.0	-18.9%
CSc1ccc(CN2C(=O)C(C)ON=C2c2ccccc2F)cc1 (stereo not given)	.	.	.	-98.5*	.
Cc1ccc(NC(=O)CSc2nnc(CSc3nc(C)cc(C)n3)n2Cc2ccco2)c(C)c1	15.3%	-26.4%	?	57.9	50.1µM*
CN(CC(=O)Nc1ccc(F)c(F)c1F)c1cnccn1	-6.9%	?	13.1µM*	.	1.5%
CC(=O)Nc1cccc(-c2cc(-c3c(Cl)cccc3Cl)no2)c1	-9.3%	-18.2%	?	-27.0	11.4%
O=S(=O)(N/N=C/c1cccnc1)c1ccc(Cl)c(Cl)c1	14.1%	34.0%	30.4%	-29.7	-26.1%
Cc1cccc(-c2c3c(=O)n(C)c(=O)n(C)c3cn2-c2ccccc2O)c1	12.6µM*	8.28µM*	1.85µM*	-24.5	-11.4%
CCOc1ccc(CCNC(=O)CSc2n[nH]c(N)n2)cc1OCC	.	9.7%	3.2%	.	-1.8%
COCCNC(=O)C1(C)CCCN(C(=O)c2cnc3ccccc3n2)C1 (stereo not given)	.	.	.	27.8	.
Cc1cc(-c2nn(-c3ccccc3F)cc2CNCCc2cnc[nH]2)c(C)s1	-6.6%	?	?	11.3	-10.8%
Cc1ccc(Cl)cc1N1CCN(C(=O)C2CCN(S(=O)(=O)c3c(C)nn(C)c3C)CC2)CC1	2.3%	.	8.28µM*	-36.5	-8.8%
SMILES	Giardia FBPA inh	Pf growth 96h	Pf growth 48h	HCMV inh	Sm TGR inh
O=C(CSc1nc2sc3c(c2c(=O)n1-c1ccccc1)CCCC3)NCc1ccco1	4.1%	?	-5.6%	-93.5*	-10.6%
CCCCCc1cc(=O)oc2c(C(CCN3CCCC(C)C3)c3cc(OC)c(OC)c(OC)c3)c(OC)cc(OC)c12 (stereo not given)	2.7%	0.37µM*	2.62µM*	.	?
CC(C)(C)c1ccc(Cn2ccc(-c3ccc4c(c3)OCO4)n2)cc1	-4.5%	?	-4.2%	10.0	0.0%
O=c1c(Cc2ccc(Cl)cc2Cl)c(O)ccn1CC(F)(F)F	-10.0%	?	20.0%	15.8	13.7%
O=C(Nc1cccc2ccccc12)c1cnsn1	2.0%	-0.6%	18.3%	-64.2*	0.0%
O=C(N/N=C/c1ccc(N2CCCCC2)o1)C(O)(c1ccccc1)c1ccccc1	-26.5%	?	13.1µM*	.	22.4µM*
Cn1c(=O)c2c(-c3ccccc3Cl)n(-c3cc(Cl)ccc3O)cc2n(C)c1=O	.	.	.	-9.3	12.6µM*
CC1CC(NC(=O)c2c(O)nc3sccn3c2=O)CC(C)(C)C1 (stereo not given)	.	?	13.1µM*	?	-2.6%
CC(=O)c1ccc(NC(=O)CN2C(=O)NC3(CCc4ccccc43)C2=O)cc1 (stereo not given)	.	.	.	-1.0	.
CCn1c2c(c(=O)n3ncc(C(=O)N4CCN(c5ccc(Cl)cc5)CC4)c13)CN(Cc1ccc(OC)cc1)CC2	.	.	.	?	-1.1%
O=C(CCC1N=C2c3ccccc3N=C(SCc3ccccc3F)N2C1=O)NC1CCCCC1 (stereo not given)	.	.	.	-27.4	-2.8%
O=C(NC1CCN(Cc2ccccc2)CC1)c1cc(S(=O)(=O)N2CCOCC2)ccc1Cl	.	.	.	-32.7	.
Cc1cc(C)cc(NC(=O)c2ccc(S(=O)(=O)N(C)CC3CCCO3)cc2)c1 (stereo not given)	.	2.62µM*	?	8.8	10.0%
c1ccc(-c2nn3c(C4CCCCC4)nnc3s2)nc1	1.0%	53.1%	9.7%	-23.4	-25.6%
Cn1c(SCC(=O)Nc2cccnc2Cl)nnc1-c1ccco1	.	.	.	-10.4	.
CN(C)CCCN(C(=O)c1ccc(S(=O)(=O)N(C)C)cc1)c1nc2cc3c(cc2s1)OCO3	0.4%	17.9%	?	-15.1	-3.4%
Cc1ccc(CNC(=O)CCS(=O)(=O)c2ccc3c(c2)CC(C)N3C(=O)C2CC2)cc1 (stereo not given)	9.7%	2.9%	6.2%	?	-27.8%
O=C(/C=C/c1ccccc1)NC(=S)Nc1ccc(N2CCOCC2)c(Cl)c1	-1.8%	0.0%	8.2%	-21.5	-0.2%
Nc1c(Cl)ncnc1NCc1cccnc1	-1.0%	0.0%	11.7%	-11.9	-5.7%
O=C(NC(=S)Nc1ccc(S(=O)(=O)Nc2nccs2)cc1)c1ccccc1	-24.1%	13.1µM*	-17.3%	-35.4	35.5µM*
CCO[C@H]1OC(C(=O)N2CCCCCCC2)=C[C@@H](C2CCCCC2)[C@@H]1CCCO	1.5%	9.28µM*	?	-9.2	8.3%
Cc1ccc(C)c(CN2CCCN(Cc3cc(C)ccc3C)S2(=O)=O)c1	7.5%	10.0%	-6.0%	?	24.4%
Cc1c(C#N)c(N)nc(Cl)c1C#N	1.6%	-27.9%	?	-11.2	35.5µM*
O=C1CC(c2cc([N+](=O)[O-])ccc2Cl)c2c(ccc3ccccc23)N1 (stereo not given)	7.2%	41.5%	?	2.7	-16.7%
CCOc1ccc(CNC(=O)Cn2nc(C)n3cccc3c2=O)cc1	.	.	.	15.4	7.2%
O=C1CC(NC23CC4CC(CC(C4)C2)C3)C(=O)N1c1ccc2c(c1)OCO2 (stereo not given)	-5.0%	.	11.0%	-30.8	44.7µM*
COc1ccc(C(=O)NCCc2c[nH]c3ccccc23)cc1S(=O)(=O)N1CCCCC1C (stereo not given)	.	13.1µM*	8.28µM*	151.1	-14.5%
